Results on six compounds are retold here after PubChem BioAssay (NCATS).

Records with an inconclusive call do not appear. The source made the active and inactive calls. Unless noted, calls come from the whole dose curve; as a rule, active = well fitted curve in the direction sought with a large enough effect; inconclusive = small, poorly fitted or top-dose-only effect, or another doubt; inactive = no such curve, though single readings can be large; an effect the other way counts as inactive or inconclusive.

Assay [1] has as its target Cytochrome P450 3A4 (Homo sapiens) (UniProt P08684). Description: qHTS Assay for Activators of Cytochrome P450 3A4 (AID 885). Note: nearly all actives have a fitted effect of over 65% in size. In a few lines: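 Signal was normalized against complete inhibition by 57 uM ketoconazole. The reaction used 20nM CYP3A4 with 25uM Luciferin-PPXE, 10-min compound preincubation and a 60-min NADPH-supported step at RT.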
In general terms: In qHTS, concentration-response curves come from the screen itself.

A short description of assay [2]: Confirmation and Secondary Assay for Modulators of Hemoglobin Beta Chain Splicing at IVS2 705 locus (AID 930).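 Note: HeLa cells stably expressing the EGFP-705 splicing reporter; GFP fluorescence per well restored by corrected splicing of the IVS2-705 intron in EGFP; % of control where 0% means no effect.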 In a few lines: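 Per-well GFP, captured at 1 x 8 µm resolution with 488 nm excitation, served as the read-out for HeLa EGFP-705 cells incubated 2 days with test compound versus DMSO.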
The nature of assay [3]: qHTS Assay for Lipid Storage Modulators (AID 1519; calls by dose curve; for activity change, negative = inhibition: % is set by controls: 0 for no effect and ±100 for the full control effect). To be noted: Drosophila S3 cells, BODIPY lipid droplet/cell ratio, laser cytometry, cells loaded with oleic acid. In a few lines:
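Cells seeded at 5,000 per well were treated with compounds over a concentration series and loaded with oleic acid (400 uM, as added). Lipid droplet fluorescence (488 nm excitation, 500-530 nm channel) was read by laser-scanning cytometry and normalized to 20 uM Triacsin C.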

Assay [4] has as its target ATP-dependent 6-phosphofructokinase (Trypanosoma brucei brucei) (UniProt O15648). Description: qHTS Assay to Find Inhibitors of T. brucei phosphofructokinase: hit validation (AID 492961).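 Note: luminescence reports ADP formed as PFK phosphorylates fructose-6-phosphate with ATP; % is set by controls: 0 for no effect and ±100 for the full control effect.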 The procedure, abridged: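 PFK 1.25 nM, F6P 0.5 mM, ATP 0.1 mM, MgCl2 5 mM, 0.1 M TEA pH 8.0, Tween20 0.01%, BSA 0.1%; 45 min RT. ADP-Glo two-step detection, luminescence. qHTS titration; curve fitting with curve-class categorization.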

In assay [5] the target is Ubiquitin carboxyl-terminal hydrolase 1 (Homo sapiens) (UniProt O94782). As to the kind of experiment: Inhibitors of USP1/UAF1: Pilot qHTS (AID 504865).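 Note: rhodamine fluorescence freed from ubiquitin-rhodamine substrate followed over time; top concentration of the series differs between compounds; % is set by controls: 0 for no effect and ±100 for the full control effect; nearly all actives have a fitted effect of over 35% in size.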 The procedure, abridged:
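In 50mM HEPES pH 7.8 containing 0.5mM EDTA, 1mM TCEP, 0.1 mg/ml BSA and 0.01% Tween-20, 1nM USP1/UAF1 is exposed to compound for 15 min, then Ub-Rho (150nM final) is added and fluorescence is read over time.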

In assay [6] the target is Luciferin 4-monooxygenase (Photinus pyralis) (UniProt P08659). Description: Biochemical firefly luciferase enzyme assay for NPC (AID 624030).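 Note: purified P. pyralis luciferase at 10 nM with luciferin and ATP substrate; 0% = DMSO and -100% = full luciferase inhibition by PTC124 control; nearly all actives have a fitted effect of over 70% in size.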 The procedure, abridged:
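Counter-screen for direct inhibition of the luciferase enzyme by approved-drug library compounds, run at 10 nM enzyme in 50 mM Tris acetate (final). Luminescence was read within 5 min of enzyme-buffer addition and normalized to PTC124 versus DMSO (0%).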

Assay [7] can be described thus: qHTS profiling for inhibitors of Plasmodium falciparum proliferation (AID 504749).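 For activity, negative = inhibition: 0% = DMSO vehicle and full inhibition = artemisinin control.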 For all read-outs here: nearly all actives have a fitted effect of over 60% in size. Note: potency is the fitted concentration of half-maximal effect. To be noted: P. falciparum in erythrocytes, SYBR Green DNA, 72 h; for activity, negative = inhibition: at 28.7 µM (top of the series). In a few lines: (§1)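 Parasite proliferation within erythrocytes, 72 h exposure. Endpoint: SYBR Green I fluorescence after overnight lysis at room temperature. Controls: 0.29 uM artemisinin, DMSO.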

In another assay the test system is AS120. The assay is described as above. To be noted: P. falciparum in erythrocytes, SYBR Green DNA, 72 h; series mostly up to 28.7 µM. The procedure, abridged:
as §1

The next assay relates to ATS189. The description is as above. To be noted: P. falciparum in erythrocytes, SYBR Green DNA, 72 h; series mostly up to 28.7 µM. The procedure, abridged: as §1
For another assay, the system named is CP247. Described as above. The note with it: P. falciparum in erythrocytes, SYBR Green DNA, 72 h; series mostly up to 28.7 µM. The procedure, abridged: as §1
The subject of a further assay is CP269. The assay is described as above. To be noted: P. falciparum in erythrocytes, SYBR Green DNA, 72 h; series mostly up to 28.7 µM. The procedure, abridged: as §1
Another assay has as its system ECU. The assay is described as above. The note with it: P. falciparum in erythrocytes, SYBR Green DNA, 72 h; series mostly up to 28.7 µM. The procedure, abridged: as §1
The test system of the next assay is TAB109. Described as above. To be noted: P. falciparum in erythrocytes, SYBR Green DNA, 72 h; series mostly up to 12.8 µM. The procedure, abridged: as §1
The target in assay [8] is Cytochrome P450 1A2 (Homo sapiens) (UniProt P05177). Description: p450-cyp1a2 (AID 410; calls by dose curve;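 note: -100% = full effect of reference inhibitor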). In a few lines: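 Luminescent readout of luciferin formed from Luciferin-ME by human CYP1A2; data normalized against complete inhibition by 57 uM furafylline. Enzyme 20nM, substrate 100uM at Km, 100mM KPO4 buffer, 60 min reaction at room temperature.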
In assay [9] the target is Glucocorticoid receptor (Homo sapiens) (UniProt P04150). As to the kind of experiment: GR-GFP Redistribution (AID 450;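 active = compounds whose dose series gives a full or clear partial fitted curve of increased nuclear translocation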; note: potency is the fitted concentration of half-maximal effect). The note with it: U2OS GR-GFP nuclear translocation, laser cytometry, 2 h.
The target is the same in assay [10]. As to the kind of experiment: GR-EFC Redistribution (AID 451; calls by dose curve; note: potency is the fitted concentration of half-maximal effect). The note with it: CHO-K1 GR-EFC translocation, beta-gal luminescence, 2 h. The procedure, abridged:
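CHO-K1 cells stably expressing nuclear-localized β-gal enzyme acceptor and GR fused C-terminally to the enzyme donor fragment; ligand-driven nuclear translocation restores β-gal by complementation. Compounds titrated up to 46 uM final, 2 h at 37 °C; luminescence read.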

In assay [11] the target is Mitogen-activated protein kinase 10 (Mus musculus) (UniProt Q61831). As to the kind of experiment: JNK3 AlphaScreen Assay (AID 530; active = well fitted curve in either direction with a large enough effect, not every such curve was filed as active;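 note: kinase came from lysate of stimulated human HepG2 cells; signal reports phosphorylation of biotinylated GST-cJun 1-79 at Ser73 with 10 µM ATP; % is set by controls: 0 for no effect and ±100 for the full control effect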). The procedure, abridged:
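Inhibitors reduce antibody binding to phosphorylated biotin-cJun, lowering AlphaScreen luminescence. Lysates from HepG2 cells pre-activated by IL-1beta plus TNF-alpha supplied JNK3; compounds were titrated.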

The target of assay [12] is Cytochrome P450 3A4 (Homo sapiens) (UniProt P08684). Description: qHTS Assay for Inhibitors and Substrates of Cytochrome P450 3A4 (AID 884). For activity change, negative = inhibition: % is set by controls: 0 for no effect and ±100 for the full control effect. Note: nearly all actives have a fitted effect of over 50% in size. Note: potency is the fitted concentration of half-maximal effect. In a few lines:
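20 nM human CYP3A4 with 25 uM Luciferin-PPXE (at KM) in 200 mM KPO4, preincubated 10 min with compound; NADPH regeneration started a 60 min RT reaction. Luciferin detected by luminescence, normalized to 57 uM ketoconazole as full inhibition.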

A short description of assay [13]: Confirmation and Secondary Assay for Modulators of Hemoglobin Beta Chain Splicing at IVS2 654 locus (AID 910).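 Note: per-well total GFP intensity by laser scanning cytometry after 2-day treatment; % of control where 0% means no effect.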 In a few lines: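 HeLa cells stably carrying EGFP interrupted by mutant beta-globin IVS2-654 intron (CMV-driven) were treated with compound for 2 days at 37C; corrected splicing was scored as total peak GFP intensity per well (488 nm excitation, 500-520 nm emission).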

Where [14] appears, read: measured here: cell count channel max response.
The mark [15] stands for this setting: measured here: lipid channel max response.

Sequence of Ubiquitin carboxyl-terminal hydrolase 1 (Homo sapiens) (O94782 whole entry, looked up): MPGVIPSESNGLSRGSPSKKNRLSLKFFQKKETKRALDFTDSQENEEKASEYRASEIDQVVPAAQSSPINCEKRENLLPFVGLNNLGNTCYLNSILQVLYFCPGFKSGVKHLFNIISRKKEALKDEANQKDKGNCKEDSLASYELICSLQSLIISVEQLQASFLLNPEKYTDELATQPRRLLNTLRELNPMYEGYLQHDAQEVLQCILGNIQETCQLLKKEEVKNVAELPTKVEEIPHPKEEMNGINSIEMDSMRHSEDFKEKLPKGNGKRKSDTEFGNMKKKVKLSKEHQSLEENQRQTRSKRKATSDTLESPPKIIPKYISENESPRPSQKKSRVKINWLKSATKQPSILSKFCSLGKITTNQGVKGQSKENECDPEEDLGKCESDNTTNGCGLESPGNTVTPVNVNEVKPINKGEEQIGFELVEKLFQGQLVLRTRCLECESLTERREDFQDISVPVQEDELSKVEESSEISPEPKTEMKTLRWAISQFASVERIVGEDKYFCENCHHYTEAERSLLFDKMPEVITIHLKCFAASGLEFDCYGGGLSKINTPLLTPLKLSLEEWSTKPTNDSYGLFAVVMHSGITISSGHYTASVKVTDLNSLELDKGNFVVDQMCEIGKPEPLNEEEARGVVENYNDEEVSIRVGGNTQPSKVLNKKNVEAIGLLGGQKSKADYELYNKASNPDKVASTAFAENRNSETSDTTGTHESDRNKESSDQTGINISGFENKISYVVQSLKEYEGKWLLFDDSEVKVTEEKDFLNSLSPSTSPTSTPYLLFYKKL
Sequence of Luciferin 4-monooxygenase (Photinus pyralis) (P08659 whole entry, looked up): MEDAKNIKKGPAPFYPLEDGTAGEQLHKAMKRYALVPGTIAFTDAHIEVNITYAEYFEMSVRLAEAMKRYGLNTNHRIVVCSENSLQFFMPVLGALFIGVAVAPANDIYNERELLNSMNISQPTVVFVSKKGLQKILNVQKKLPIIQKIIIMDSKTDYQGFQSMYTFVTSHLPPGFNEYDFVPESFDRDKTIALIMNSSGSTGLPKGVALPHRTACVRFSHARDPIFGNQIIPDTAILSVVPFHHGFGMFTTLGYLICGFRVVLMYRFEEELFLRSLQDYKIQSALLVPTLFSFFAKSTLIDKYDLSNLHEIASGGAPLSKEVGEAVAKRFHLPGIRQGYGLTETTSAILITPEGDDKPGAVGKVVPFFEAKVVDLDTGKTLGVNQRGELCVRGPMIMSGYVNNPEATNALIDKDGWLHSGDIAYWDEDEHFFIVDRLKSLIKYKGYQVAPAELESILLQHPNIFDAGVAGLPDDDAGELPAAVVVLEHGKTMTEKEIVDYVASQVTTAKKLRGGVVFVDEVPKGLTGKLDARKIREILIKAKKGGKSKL
Sequence of ATP-dependent 6-phosphofructokinase (Trypanosoma brucei brucei) (O15648 whole entry, looked up): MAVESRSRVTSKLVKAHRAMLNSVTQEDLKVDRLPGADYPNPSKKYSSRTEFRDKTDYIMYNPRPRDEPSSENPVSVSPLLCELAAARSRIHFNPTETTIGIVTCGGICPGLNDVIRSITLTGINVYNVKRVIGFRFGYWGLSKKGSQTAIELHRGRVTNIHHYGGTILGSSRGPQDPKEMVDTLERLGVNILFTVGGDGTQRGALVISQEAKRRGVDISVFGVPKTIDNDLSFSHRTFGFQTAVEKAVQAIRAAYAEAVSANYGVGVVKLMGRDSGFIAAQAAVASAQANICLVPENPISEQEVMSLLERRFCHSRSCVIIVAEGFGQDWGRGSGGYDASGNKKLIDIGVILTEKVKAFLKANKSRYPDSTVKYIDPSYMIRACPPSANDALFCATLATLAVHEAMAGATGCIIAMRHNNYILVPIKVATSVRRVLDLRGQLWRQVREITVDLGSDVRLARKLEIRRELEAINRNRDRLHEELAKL
Sequence of Cytochrome P450 3A4 (Homo sapiens) (P08684 whole entry, looked up): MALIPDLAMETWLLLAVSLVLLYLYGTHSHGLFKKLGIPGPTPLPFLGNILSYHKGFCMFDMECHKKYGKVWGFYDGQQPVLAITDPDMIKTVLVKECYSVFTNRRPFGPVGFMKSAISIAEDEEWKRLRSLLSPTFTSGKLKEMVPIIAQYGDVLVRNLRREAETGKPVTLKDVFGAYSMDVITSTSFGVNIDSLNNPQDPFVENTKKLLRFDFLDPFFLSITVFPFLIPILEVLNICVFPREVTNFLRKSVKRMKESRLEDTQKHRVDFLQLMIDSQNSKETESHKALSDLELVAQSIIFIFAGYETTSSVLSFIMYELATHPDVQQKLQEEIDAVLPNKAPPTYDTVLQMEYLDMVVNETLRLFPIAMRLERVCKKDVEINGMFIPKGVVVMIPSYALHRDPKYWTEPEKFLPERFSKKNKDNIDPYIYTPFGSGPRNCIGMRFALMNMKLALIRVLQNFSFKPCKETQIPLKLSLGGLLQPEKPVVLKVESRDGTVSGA
Sequence of Glucocorticoid receptor (Homo sapiens) (P04150 whole entry, looked up): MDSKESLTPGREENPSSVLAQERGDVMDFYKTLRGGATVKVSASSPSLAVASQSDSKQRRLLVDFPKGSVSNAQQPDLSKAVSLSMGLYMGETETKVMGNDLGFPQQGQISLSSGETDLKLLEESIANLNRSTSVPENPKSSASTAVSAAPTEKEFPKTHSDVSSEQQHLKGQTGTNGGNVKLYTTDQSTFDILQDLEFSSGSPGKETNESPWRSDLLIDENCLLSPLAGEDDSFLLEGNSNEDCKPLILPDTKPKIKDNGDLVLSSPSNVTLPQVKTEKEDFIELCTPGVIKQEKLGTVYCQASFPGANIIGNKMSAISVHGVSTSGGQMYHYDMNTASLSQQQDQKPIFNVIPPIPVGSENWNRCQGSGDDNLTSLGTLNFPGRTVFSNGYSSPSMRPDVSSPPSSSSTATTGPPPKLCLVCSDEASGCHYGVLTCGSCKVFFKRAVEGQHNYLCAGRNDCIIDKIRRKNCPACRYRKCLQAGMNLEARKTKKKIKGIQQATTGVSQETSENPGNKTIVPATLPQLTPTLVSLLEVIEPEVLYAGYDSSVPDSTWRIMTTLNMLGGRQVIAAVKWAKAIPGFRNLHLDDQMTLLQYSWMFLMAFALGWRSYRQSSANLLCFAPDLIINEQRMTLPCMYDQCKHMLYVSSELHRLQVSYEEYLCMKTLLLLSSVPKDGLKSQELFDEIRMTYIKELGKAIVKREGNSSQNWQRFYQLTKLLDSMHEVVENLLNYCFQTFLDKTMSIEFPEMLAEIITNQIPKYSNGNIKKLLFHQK
Sequence of Cytochrome P450 1A2 (Homo sapiens) (P05177 whole entry, looked up): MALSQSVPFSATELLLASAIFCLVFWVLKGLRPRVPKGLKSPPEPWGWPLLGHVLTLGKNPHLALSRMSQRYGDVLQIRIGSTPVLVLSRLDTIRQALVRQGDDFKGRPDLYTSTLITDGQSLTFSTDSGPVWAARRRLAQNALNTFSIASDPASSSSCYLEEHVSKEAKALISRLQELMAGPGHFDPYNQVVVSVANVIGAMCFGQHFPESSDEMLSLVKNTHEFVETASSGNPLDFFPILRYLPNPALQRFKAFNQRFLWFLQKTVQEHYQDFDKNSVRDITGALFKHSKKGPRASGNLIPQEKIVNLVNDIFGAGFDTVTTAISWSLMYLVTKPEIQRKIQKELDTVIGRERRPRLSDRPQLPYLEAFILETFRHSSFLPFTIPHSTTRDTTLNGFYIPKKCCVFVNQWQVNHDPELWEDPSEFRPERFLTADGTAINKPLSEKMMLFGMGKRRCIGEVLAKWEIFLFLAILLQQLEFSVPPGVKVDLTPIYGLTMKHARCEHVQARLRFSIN

Turning to `O=C1C=C2C=CC3C[C@@]2(O1)C1CCCCN31` (stereo not given in full), the Potency entry in assay [1], in assay [2], in assay [4], in assay [5] and in assay [6] was “inactive” in each case. In addition, in assay [3] (at 57.5 µM (top of the series)), the activity change, negative = inhibition is 4.29% (inactive). For the same compound, the values for the max response in assay [3] (setting [14]) and in assay [3] (setting [15]) were 5.82% and 10.8%, respectively. In addition, the Potency in assay [7] (parasite line A) was 11.2 µM (active); in [7] (parasite line B), 8.91 µM (active); in the assay on AS120 it was 10 µM (active); in the assay with ATS189, 11.2 µM (active); with CP247 it was 11.2 µM (active); in the assay on CP269 it was 15.1 µM (active). Also, the Potency was 11.2 µM (active) in the assay on ECU and 5.01 µM (active) with TAB109.
Regarding `C[N+]1(C)CCO[C@](O)(c2ccc(-c3ccc([C@]4(O)C[N+](C)(C)CCO4)cc3)cc2)C1`, the Potency entry in assay [8] was “inactive”. The Potency in [9] and in assay [10] was > 20.6 µM (inactive) in each case. Moreover, the call in [11] was inactive. The activity change, negative = inhibition in [3] (at 25.7 µM (top of the series)) was -0.651% (inactive). The max response in [3] (setting [14]) came to 6.3%; in [3] (setting [15]), 5.83%.
For `CNC(C)[C@@H](O)c1ccccc1` (stereo not given in full), the Potency result (in assay [12]; in assay [2]; in [4]; in assay [6]; in the assay with AS120; in the assay with ATS189) was “inactive” each time. The Potency entry with CP247, in the assay with CP269, in the assay on ECU and in the assay on TAB109 was “inactive” in each case. In [3] (at 57.5 µM (top of the series)), the activity change, negative = inhibition was -6.91% (inactive). Moreover, the max response came out at 19.3% in assay [3] (setting [14]) and 12.8% in [3] (setting [15]). The values for the activity, negative = inhibition in assay [7] (parasite line A) and in assay [7] (parasite line B) were -2.9% (inactive) and -5.29% (inactive), respectively.
On to `C=CC1CN2CCC1CC2C(OC(=O)OCC)c1ccnc2ccc(OC)cc12` (stereo not given), for which the Potency in assay [12] was 7.94 µM (active); in [7] (parasite line A), 1.58 µM (active); in assay [7] (parasite line B), 2.24 µM (active); in the assay on AS120 it was 7.94 µM (active); in the assay with ATS189 it was 5.62 µM (active); in the assay on CP247 it was 7.94 µM (active). Moreover, the Potency in the assay with CP269 is 9.53 µM (active); in the assay with ECU it was 3.98 µM (active); with TAB109 it was 4.47 µM (active). For the same compound, the Potency result in [1], in [13], in assay [2], in [4], in assay [5] and in [6] was “inactive” in each case. The activity change, negative = inhibition in [3] (at 57.5 µM (top of the series)) was 5.87% (inactive). The max response in assay [3] (setting [14]) stood at 0.936%; in assay [3] (setting [15]) it was 9.58%.
In the case of `C[C@@]12CC[C@H]3[C@@H](CC[C@]4(O)C[C@H](O)CC[C@@]34C=O)[C@]1(O)CC[C@@H]2C1=CC(=O)OC1`, the Potency in assay [9] and in assay [10] was > 20.6 µM (inactive) each time. For the same compound, the outcome in assay [11] was inactive. In addition, in assay [3] (at 25.7 µM (top of the series)), the activity change, negative = inhibition was -0.542% (inactive). Further, the max response in [3] (setting [14]) is 6.59%; in assay [3] (setting [15]) it was 6.37%.
Take `C[C@H]1CC[C@@]2(NC1)O[C@@H]1C[C@H]3[C@@H]4CC=C5C[C@@H](O)CC[C@]5(C)[C@@H]4CC[C@]3(C)[C@@H]1[C@@H]2C`: the Potency result in [8] and in assay [5] was “inactive” each time. The Potency in assay [9] and in [10] was > 20.6 µM (inactive) each time. For the same compound, in assay [11], the result was inactive. The activity change, negative = inhibition in [3] (at 25.7 µM (top of the series)) is -1.61% (inactive). Besides, the max response was 0.522% in assay [3] (setting [14]) and -7.85% in assay [3] (setting [15]).
